For some assays here: Results with a measured potency or affinity are listed apart.
Tests used:
Set-up in all cases: scale not given: direction of the effect not stated beside the values
[1] = target: Protein translocase subunit SecA (Escherichia coli (strain K12)) (UniProt P10408); test: Assay to Identify E. coli SecA ATPase Inhibitors; type: functional; settings: 30 µM
[2] = target: T1, Ubiquitin-activating enzyme e1, putative (Leishmania donovani (strain BPK282A1)) (UniProt E9BSI1); test: Leishmania donovani Ubiquitin Activating Enzyme (LdE1); type: functional; settings: 30 µM
T1 sequence (whole entry): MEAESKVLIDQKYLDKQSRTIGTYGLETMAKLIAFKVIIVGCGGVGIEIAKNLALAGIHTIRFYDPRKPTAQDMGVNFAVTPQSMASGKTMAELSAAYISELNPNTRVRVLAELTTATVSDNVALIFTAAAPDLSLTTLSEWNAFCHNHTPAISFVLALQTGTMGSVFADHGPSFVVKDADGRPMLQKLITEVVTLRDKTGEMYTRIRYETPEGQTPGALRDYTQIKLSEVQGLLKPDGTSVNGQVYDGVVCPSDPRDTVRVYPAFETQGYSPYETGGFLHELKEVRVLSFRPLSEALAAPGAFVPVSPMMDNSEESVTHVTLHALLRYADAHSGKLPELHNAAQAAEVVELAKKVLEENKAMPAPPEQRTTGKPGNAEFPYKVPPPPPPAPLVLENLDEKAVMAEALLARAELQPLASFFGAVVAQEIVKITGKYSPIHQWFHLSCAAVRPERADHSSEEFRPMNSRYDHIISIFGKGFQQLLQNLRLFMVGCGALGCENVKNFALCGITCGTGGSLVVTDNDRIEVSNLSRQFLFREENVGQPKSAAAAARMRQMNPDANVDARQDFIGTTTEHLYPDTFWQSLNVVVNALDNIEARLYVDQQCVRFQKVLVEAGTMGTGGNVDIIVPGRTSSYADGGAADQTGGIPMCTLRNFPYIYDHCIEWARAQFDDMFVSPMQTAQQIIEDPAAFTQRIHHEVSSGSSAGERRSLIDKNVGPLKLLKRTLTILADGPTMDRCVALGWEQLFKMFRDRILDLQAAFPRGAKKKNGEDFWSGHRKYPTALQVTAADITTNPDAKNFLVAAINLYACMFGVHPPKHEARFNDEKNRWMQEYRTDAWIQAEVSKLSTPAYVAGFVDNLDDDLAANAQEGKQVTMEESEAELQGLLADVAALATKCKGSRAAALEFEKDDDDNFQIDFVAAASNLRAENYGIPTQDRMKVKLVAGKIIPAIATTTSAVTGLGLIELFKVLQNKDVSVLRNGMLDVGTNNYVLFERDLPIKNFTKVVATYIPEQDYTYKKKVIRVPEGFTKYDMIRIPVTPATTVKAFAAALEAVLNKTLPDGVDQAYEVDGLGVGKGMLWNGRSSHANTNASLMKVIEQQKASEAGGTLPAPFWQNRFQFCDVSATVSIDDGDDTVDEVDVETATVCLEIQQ

[3] = target: AMP-activated protein kinase, AMPK (Homo sapiens) (UniProt P54646+O43741+P54619+Q9UGJ0+Q9Y478+Q13131+Q9UGI9); test: AMP-dependent Kinase enzyme assay. An in vitro enzyme assay that detects ADP turnover that is directly proportional to AMPK activity. This uses naive AMPK that is activated during the assay with MK-8722; type: functional; settings: 30 µM
[4] = target: Sialic acid-binding Ig-like lectin 9 (Homo sapiens) (UniProt Q9Y336); test: Hs-Siglec9 ALPHAscreen SOP 20170721; settings: 10 µM
Trypanosoma cruzi = test: Trypanosoma cruzi phosphomannomutase and mannose-1-phosphate guanylyltransferase assay; type: functional; settings: 10 µM
[5] = target: T2, Arginase-2, mitochondrial (Homo sapiens) (UniProt P78540); test: in vitro enzyme assay to detect the production of urea directly proportional to the activity of Arginase II; type: functional; settings: 33.3 µM; note: in the data most compounds retested in dose-response had high values
T2 sequence (whole entry): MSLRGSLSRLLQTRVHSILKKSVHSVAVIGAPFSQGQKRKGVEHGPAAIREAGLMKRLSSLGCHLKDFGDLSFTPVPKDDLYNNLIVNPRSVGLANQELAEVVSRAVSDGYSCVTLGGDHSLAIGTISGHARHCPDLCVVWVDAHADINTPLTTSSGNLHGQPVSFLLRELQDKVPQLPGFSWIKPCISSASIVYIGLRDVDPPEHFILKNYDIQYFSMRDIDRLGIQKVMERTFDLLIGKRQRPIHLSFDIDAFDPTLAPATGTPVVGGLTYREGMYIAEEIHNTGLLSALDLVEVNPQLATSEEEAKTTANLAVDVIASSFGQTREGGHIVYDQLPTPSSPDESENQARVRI

[6] = target: T3, Proteasome subunit beta (Trypanosoma cruzi) (UniProt O96673); test: Trypanosoma cruzi proteasome chymotrypsin-like activity (TcProtChymo) assay.; note: in the data most compounds retested in dose-response had high values; type: functional; settings: 9.37 µM
T3 sequence (whole entry): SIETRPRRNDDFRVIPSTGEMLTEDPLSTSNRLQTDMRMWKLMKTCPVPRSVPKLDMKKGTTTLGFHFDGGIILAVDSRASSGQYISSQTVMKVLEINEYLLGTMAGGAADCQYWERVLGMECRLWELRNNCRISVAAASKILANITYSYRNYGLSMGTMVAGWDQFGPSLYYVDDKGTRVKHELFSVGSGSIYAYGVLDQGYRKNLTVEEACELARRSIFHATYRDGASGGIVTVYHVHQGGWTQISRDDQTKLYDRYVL

Homo sapiens = organism: Homo sapiens; test: To identify inhibition of the IFN signalling (Jak-Stat) pathway via expression of an eGFP reporter gene under the control of an IFN-stimulated response element (ISRE) containing MxA promoter.; type: functional; settings: 30 µM
[7] = target: T4, Tyrosyl-tRNA synthetase, putative (Trypanosoma cruzi (strain CL Brener)) (UniProt Q4DSP6); test: Trypanosoma cruzi tyrosyl tRNA synthetase (TcYRS) _High Tyrosine SOP; type: functional; settings: 30 µM; note: in the data most compounds retested in dose-response had high values
T4 sequence (whole entry): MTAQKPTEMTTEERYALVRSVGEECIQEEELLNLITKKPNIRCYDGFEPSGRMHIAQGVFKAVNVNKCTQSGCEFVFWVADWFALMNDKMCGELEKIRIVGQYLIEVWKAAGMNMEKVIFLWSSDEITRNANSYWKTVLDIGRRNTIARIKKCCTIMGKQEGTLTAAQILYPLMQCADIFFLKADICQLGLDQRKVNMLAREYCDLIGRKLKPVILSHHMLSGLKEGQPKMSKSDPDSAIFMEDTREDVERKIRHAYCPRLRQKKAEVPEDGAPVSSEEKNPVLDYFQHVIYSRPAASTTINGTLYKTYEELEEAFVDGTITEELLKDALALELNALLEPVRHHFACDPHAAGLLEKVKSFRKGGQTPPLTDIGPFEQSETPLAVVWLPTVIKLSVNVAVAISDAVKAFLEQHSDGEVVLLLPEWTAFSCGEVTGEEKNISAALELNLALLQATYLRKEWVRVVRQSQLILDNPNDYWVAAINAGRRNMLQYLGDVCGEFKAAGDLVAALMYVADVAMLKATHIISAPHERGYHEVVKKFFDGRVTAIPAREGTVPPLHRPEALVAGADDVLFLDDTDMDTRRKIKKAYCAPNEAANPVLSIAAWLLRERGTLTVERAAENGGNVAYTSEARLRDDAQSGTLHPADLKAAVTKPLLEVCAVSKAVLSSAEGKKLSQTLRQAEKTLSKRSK

[8] = target: T4, Tyrosyl-tRNA synthetase, putative (Trypanosoma cruzi (strain CL Brener)); test: Trypanosoma cruzi tyrosyl tRNA synthetase (TcYRS) SOP; type: functional; settings: 30 µM
[9] = target: Chromo domain-containing protein 1 (Saccharomyces cerevisiae (strain ATCC 204508 / S288c) (Baker's yeast)) (UniProt P32657); test: ScCHD-1 Enzyme Inhibition Assay; type: functional; settings: 30 µM; note: in the data most compounds retested in dose-response had high values
Chromo domain-containing protein 1 (Saccharomyces cerevisiae (strain ATCC 204508 / S288c) (Baker's yeast)), sequence (P32657 whole entry, the tested form may be a part): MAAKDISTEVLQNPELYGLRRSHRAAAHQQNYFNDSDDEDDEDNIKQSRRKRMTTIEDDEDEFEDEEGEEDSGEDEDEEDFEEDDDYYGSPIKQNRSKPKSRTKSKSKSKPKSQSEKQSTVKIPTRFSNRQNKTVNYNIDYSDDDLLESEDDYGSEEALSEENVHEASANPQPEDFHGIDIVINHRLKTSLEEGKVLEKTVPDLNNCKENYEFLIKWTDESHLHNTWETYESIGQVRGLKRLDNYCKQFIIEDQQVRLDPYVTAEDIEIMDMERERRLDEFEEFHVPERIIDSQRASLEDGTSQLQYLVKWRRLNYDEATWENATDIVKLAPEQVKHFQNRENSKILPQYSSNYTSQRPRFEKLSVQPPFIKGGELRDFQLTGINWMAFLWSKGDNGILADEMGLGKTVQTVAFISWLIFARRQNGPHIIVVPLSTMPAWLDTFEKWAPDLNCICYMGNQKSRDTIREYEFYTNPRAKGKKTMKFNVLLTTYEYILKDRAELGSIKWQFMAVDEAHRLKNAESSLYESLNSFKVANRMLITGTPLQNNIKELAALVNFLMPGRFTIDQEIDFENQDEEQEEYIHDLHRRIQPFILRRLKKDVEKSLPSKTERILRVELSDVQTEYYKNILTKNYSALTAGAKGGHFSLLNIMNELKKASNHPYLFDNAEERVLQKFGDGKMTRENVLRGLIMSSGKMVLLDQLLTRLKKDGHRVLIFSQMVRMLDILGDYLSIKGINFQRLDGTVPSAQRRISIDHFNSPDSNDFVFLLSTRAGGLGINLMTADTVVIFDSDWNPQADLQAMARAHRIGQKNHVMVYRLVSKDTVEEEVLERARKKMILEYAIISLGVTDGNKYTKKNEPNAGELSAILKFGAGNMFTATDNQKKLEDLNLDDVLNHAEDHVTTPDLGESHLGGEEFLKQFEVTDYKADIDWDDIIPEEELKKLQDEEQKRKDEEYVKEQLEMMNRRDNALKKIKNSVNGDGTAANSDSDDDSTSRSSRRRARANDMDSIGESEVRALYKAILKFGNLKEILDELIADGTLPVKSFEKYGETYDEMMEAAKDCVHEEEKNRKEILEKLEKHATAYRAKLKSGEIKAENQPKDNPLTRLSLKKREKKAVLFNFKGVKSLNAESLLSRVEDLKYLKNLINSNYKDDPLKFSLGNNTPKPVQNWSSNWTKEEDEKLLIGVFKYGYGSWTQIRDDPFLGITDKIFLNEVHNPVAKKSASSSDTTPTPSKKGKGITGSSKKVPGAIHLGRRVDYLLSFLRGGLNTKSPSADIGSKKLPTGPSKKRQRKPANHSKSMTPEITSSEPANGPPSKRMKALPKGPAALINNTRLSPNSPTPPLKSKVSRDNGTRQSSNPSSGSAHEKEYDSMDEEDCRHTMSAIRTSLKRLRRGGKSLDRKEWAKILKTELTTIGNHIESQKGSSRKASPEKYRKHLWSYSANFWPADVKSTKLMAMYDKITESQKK

Sialic acid-binding Ig-like lectin 9 (Homo sapiens), sequence (Q9Y336 whole entry): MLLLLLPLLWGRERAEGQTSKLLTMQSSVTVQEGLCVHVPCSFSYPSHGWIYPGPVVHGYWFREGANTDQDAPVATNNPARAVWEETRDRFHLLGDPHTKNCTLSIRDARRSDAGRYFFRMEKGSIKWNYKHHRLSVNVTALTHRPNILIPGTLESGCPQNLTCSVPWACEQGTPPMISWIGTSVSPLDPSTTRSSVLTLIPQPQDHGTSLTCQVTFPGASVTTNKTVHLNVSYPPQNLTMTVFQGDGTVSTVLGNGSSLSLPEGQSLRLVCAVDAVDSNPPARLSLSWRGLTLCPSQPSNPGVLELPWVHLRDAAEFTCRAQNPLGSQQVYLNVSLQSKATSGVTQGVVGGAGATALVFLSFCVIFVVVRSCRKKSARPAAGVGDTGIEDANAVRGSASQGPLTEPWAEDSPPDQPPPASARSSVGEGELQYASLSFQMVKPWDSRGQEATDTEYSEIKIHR
Protein translocase subunit SecA (Escherichia coli (strain K12)), sequence (P10408 whole entry): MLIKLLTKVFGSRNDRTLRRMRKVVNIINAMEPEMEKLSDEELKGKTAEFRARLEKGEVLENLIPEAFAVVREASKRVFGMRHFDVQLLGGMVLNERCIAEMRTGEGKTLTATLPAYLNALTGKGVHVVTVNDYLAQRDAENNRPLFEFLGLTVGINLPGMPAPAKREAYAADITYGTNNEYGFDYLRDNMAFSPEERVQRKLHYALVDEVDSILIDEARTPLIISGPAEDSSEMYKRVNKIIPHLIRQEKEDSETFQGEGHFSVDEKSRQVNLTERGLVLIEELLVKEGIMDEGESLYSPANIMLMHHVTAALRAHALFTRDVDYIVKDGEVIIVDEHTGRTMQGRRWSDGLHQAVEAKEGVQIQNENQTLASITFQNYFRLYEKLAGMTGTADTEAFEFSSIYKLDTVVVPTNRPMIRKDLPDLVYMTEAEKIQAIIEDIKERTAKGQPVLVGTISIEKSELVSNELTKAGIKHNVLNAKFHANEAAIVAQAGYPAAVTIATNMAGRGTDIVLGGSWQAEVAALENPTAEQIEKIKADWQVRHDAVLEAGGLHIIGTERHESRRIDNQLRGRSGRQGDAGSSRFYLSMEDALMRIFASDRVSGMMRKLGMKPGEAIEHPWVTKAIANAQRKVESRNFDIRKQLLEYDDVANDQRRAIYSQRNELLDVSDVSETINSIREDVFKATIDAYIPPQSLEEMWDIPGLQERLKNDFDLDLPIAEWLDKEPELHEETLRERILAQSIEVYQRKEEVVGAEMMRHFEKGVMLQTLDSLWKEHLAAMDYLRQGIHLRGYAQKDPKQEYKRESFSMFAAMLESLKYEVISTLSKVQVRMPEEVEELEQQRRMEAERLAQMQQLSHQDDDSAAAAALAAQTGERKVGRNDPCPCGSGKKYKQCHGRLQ

SMILES	Percent Effect [1] [%]	Percent Effect [2] [%]	Percent Effect [3] [%]	Percent Effect [4] [%]	Percent Effect (Trypanosoma cruzi) [%]	Percent Effect [5] [%]	Percent Effect [6] [%]	Percent Effect (Homo sapiens) [%]	Percent Effect [7] [%]	Percent Effect [8] [%]	Percent Effect [9] [%]
CCc1cnc(C)nc1NCCN1CCCCCC1	-0.998	5.2	-1.3	10.8	-0.295	0	14.3	0.592	14	16.1	-4.71
CN(C)c1cncc(C2CCN(C(=O)CO)CC2)n1	-3.4	6.76	7.38	5.95	0.198	2.55	10.8	22	4.3	9.09	-10.6
CN1CCCC[C@@H]2[C@H]1[C@@H](c1ccccc1)CCN2C(=O)c1cnccn1	-4.56	1.35	4.14	1.98	0.988	-3.48	21.2	-2.99	5.38	11.7	-17.5
CCOc1ccc(CC(CNC(=O)c2ccoc2)C(N)=O)cc1 (configuration not stated)	-5.97	13	-355	-18.6	8.13	-3.16	16.7	7.68	7.62	21.2	-16.2
CCn1cnnc1C1CCN(C(=O)c2ccc3cc[nH]c3c2)CC1	-5.68	7.89	11.4	8.5	-3.21	3.55	11	-5.37	-2.13	7.79	-4.05
Cn1ncc2c(N3CCN(C(N)=O)CC3)nc(C3CCCC3)nc21	-1.31	1.39	27.7	-4.81	-7.29	0.883	18.4	25.9	1.05	-7.69	-4.35
COCCn1ccnc1C1CCCN(C(=O)CSCC2CC2)C1 (configuration not stated)	-1.08	6.94	-7.23	-0.00565	4.37	0	19.1	1.07	3.16	7.69	-0.19
CCc1nc(CN2CCCC(NCc3nc4cccnc4[nH]3)C2)no1 (configuration not stated)	-0.119	20.2	-9.6	-10.5	2.36	0	5.98	11.5	10.3	16.5	-8.46
O=C(NCCCN1CCOCC1)c1cc(-c2ccc3c(c2)CCO3)n[nH]1	-5.47	-20	-0.583	0.426	2.36	-15	12.2	-4.93	1.06	-2.56	-5.21
CCC(=O)NC1CCN(c2cccc(CC)c2)CC1	-7.28	3.8	2.12	-4.76	1.13	-1.5	4.97	16.9	3.12	-10.1	-27.3
CCn1nnc2c1C(COC)CN(Cc1cccs1)C2 (configuration not stated)	-2.49	5.41	4.39	6.4	4.69	1.67	12.3	-4.92	4.95	8.54	-4.09
CC(=O)N1CCNCC1c1cccc(C(=O)N(C)C)c1 (configuration not stated)	-0.644	-6.76	10.3	-0.354	-4.94	4.41	-3.43	4.59	1.07	1.3	0.199
Cc1cccc(Nc2nccnc2C2CCCN2CC(=O)N(C)C)n1 (configuration not stated)	-5.74	8	-0.423	3.06	5.32	-3.5	-3.08	1.25	4.25	6.41	3.88
COCCCN(C)C1CCCN(Cc2noc(C)n2)C1 (configuration not stated)	-1.35	2.7	-5.43	12.9	4.18	-0.554	-3.05	11.9	3.96	15.8	-1.13
CC(C(=O)NCCCN1CCCCCC1=O)n1cncn1 (configuration not stated)	-2.32	21.1	-0.014	-11.5	-1.4	-5.04	8.04	2.75	5.42	13.6	-7.45
Cc1ccccc1CSc1nc(N)cc(N2CCOC(C(N)=O)C2)n1 (configuration not stated)	-5.78	2.7	-2.45	-7.55	-4.4	0.248	10	22.4	6.45	11.1	-1.13
O=C(NCCCn1cncn1)N1CCCC(N2CCCC2)C1 (configuration not stated)	-3.14	21.1	-6.64	-3.21	3.01	2.3	13.4	14.6	5.39	19.5	-10.5
CC(NC(=O)N(C)Cc1ccncc1)c1nncn1C (configuration not stated)	-3.28	20.8	3.42	21	2.43	22.5	13.2	-6.33	1.05	15.4	-7.53
Cc1noc(C(C)C)c1C(=O)N1CCCN(Cc2cscn2)CC1	-4.04	18.2	-1.96	-7.63	2.25	-0.632	15.6	0.184	7.62	21.2	-23.9
Cc1n[nH]c(C)c1NC(=O)CN1CCn2c(nnc2C(C)C)C1	-0.613	2.6	7.19	2.99	2.06	2.74	5.42	-7.56	0	0	-16.6
Cc1cnc(C(=O)N2CCc3ncnc(C)c3CC2)cn1	-2.65	0	-0.0548	5.51	-1.39	-2.79	15.8	19.6	2.08	11.1	-2.02
CC(C)c1ncc2c(n1)CN(Cc1cccc(OCC(N)=O)c1)CC2	-3.71	10.5	-32.8	10.8	2.44	4.6	-1	-8.11	8.33	0	4.59

From ChEMBL document CHEMBL3988442, “University of Dundee, Small-Polar-MMV Screening Library” (2021)
